Shown are actives, neighbours in structure and some others; about 1.2% of the full set was active somewhere.
TSHR antag: blocks TSH signaling through the human TSH receptor; TSHR-expressing cells, TSH-stimulated cAMP HTRF, 2 h; stronger effect = lower value; P16473; 0.2% of 330,000 active; AID 504810; activity change, negative = inhibition, % at 11.5 µM;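 active means activity change below a set negative limit, meaning inhibition stronger than a set level, cut at about -70% in these data; inconclusive means activity change between two set negative limits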; further: on the % scale 0 is the no-effect control and ±100 the full control effect
Target sequence (P16473 whole entry, looked up): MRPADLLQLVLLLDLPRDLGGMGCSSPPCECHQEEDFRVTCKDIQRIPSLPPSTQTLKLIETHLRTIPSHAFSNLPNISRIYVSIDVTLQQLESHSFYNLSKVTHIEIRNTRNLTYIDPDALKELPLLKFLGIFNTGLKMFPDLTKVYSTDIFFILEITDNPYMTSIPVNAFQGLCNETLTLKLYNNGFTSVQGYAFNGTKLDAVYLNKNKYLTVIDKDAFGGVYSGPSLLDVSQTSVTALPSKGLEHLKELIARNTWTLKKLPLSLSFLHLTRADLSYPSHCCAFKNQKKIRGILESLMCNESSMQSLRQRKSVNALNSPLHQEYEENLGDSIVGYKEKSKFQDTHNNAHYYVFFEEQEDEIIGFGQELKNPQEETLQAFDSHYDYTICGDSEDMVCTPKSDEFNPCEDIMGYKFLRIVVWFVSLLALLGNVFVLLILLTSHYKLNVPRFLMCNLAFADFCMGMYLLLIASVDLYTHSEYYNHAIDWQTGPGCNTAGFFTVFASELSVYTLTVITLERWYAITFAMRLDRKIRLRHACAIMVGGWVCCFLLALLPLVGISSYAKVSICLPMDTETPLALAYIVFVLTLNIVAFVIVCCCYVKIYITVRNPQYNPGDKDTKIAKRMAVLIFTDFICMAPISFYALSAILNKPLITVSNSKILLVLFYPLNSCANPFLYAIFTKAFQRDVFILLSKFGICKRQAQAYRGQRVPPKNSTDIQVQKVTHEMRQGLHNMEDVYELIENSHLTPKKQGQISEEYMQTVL
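Read-out is FRET at 665 nm (cryptate excitation 337 nm) from a cryptate-tagged anti-cAMP antibody, competed by cell cAMP against cAMP-d2. Compounds are tested on freshly harvested TSHR cells challenged with 4nM TSH (EC80) for 2 hours at 37 deg C.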
uPA surface inh: blocks generation of uPA at the cell surface; cell surface uPA generation assay, qHTS; Potency, µM (series often up to 38.3 µM), for the others: top-dose activity change, negative = inhibition, actives largely listed as inhibitors; 0.31% of 330,000 active; AID 540303; active means well fitted inhibition curve with a large enough effect; inconclusive means small, poorly fitted or top-dose-only effect; inactive means no such curve, though single readings can be large or run the other way; tested in mouse RAW 264.7 cells; further: potency means the concentration at half of the fitted maximal effect; on the % scale 0 is the no-effect control and ±100 the full control effect; nearly all actives have a fitted effect of over 55% in size
gsp antag: antagonists of gsp mutant (McCune-Albright syndrome) | gsp-mutant cells, cAMP HTRF, 30 min | Potency, µM (doses to about 76.9 µM), without a hit: at the highest dose activity change, negative = inhibition, actives largely listed as inhibitors | 0.4% of 340,000 active | AID 624288; calls by dose curve; cell line not stated here;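 further: intracellular cAMP measured with PDE inhibitor Ro 20-1724 present during compound exposure; potency means the concentration at half of the fitted maximal effect; on the % scale 0 is the no-effect control and ±100 the full control effect; nearly all actives have a fitted effect of over 65% in size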
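G418-selected cells were plated in DMEM/10% FBS for 16-24 h at 37C, then treated with compounds plus the PDE inhibitor […] (300 uM solution added) for 30 min at 37C. Intracellular cAMP was measured by HTRF after 30 min lysis at room temperature.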
CCT chaperon mod: changes cytosolic chaperonin activity | purified chaperonin ATPase assay, HTRF ADP detection, 30 min | activity change, % (concentration not given with the values), hits read low | 0.3% of 360,000 active | AID 651819; in the data active means activity change below about -30%; further: on the % scale 0 is the no-effect control and ±100 the full control effect
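Enzyme 40 or 20 nM (batch-dependent) in Tris pH 7.4/KCl/MgCl2/DTT; cpd 76 uM single point; ATP 10 uM; 30 min 37 °C; Transcreener ADP HTRF detection, 30 min RT; ratio 665/615.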
MmCpn inh: M. maripaludis TRiC chaperonin inhibition | purified Mm-Cpn ATPase, ADP Transcreener TR-FRET | Potency, µM (highest dose often 76.9 µM), inactives show top-dose activity, negative = inhibition, actives largely listed as inhibitors | 0.031% of 330,000 active | AID 504842; active means well fitted inhibition curve with a large enough effect; inconclusive means small, poorly fitted or top-dose-only effect; further: potency means the concentration at half of the fitted maximal effect; on the % scale 0 is the no-effect control and ±100 the full control effect; nearly all actives have a fitted effect of over 80% in size
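Eu-cryptate anti-ADP/ADP-d2 competition gives a ratio inversely related to ADP. Enzyme at 25 nM was pre-exposed to compound for 10 min, then given 10 uM ATP for 30 min, 37°C throughout.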
gsp ag: agonists of gsp mutant (McCune-Albright syndrome); Potency, µM (doses to about 76.9 µM), for the others: top-dose activation (cAMP increase), most hits filed as activators; gsp mutant cells, cAMP HTRF, 30 min; 0.13% of 340,000 active; active means well fitted activation curve with a large enough effect; inconclusive means small, poorly fitted or top-dose-only effect, or another doubt; inactive means no such curve, though single readings can be large or run the other way; cell line not stated here;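 further: phosphodiesterase inhibitor Ro 20-1724 added with compounds to block cAMP breakdown; potency means the concentration at half of the fitted maximal effect; nearly all actives have a fitted effect of over 60% in size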
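Cells in DMEM/10% FBS with G418 were pretreated with compounds in DMSO plus […] (300 uM stock) for 30 min at 37C. cAMP was measured by HTRF (cAMP-d2 plus anti-cAMP antibody-K) after 30 min at room temperature.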
Numbers without * were called inactive; ? = inconclusive; . = no result shown; [ ] = remark or other dose.

SMILES	TSHR antag	uPA surface inh	gsp antag	CCT chaperon mod	MmCpn inh	gsp ag
CC1CC(C)(C)CC2(C1)NC(=O)N(CC(=O)NCCc1c[nH]c3ccccc13)C2=O (centres undefined)	-30.2	-17.4%	-3.1%	-2.4	2.5%	-2.7%
CSc1ncccc1C(=O)OCC(=O)c1cc(C)n(C)c1C	.	4.8%	5.6%	-0.8	-24.3%	4.1%
O=C(Nc1ccc2c(c1)OCO2)c1cccc2c1C(=O)N(Cc1cccnc1)C2	-6.0	4.7%	-15.8%	-2.0	0.3%	14.9%
Cc1cc(C)c(C#N)c(SCC(=O)Nc2cccc(S(=O)(=O)N3CCCC3)c2)n1	12.9	8.9%	17.6%	-1.0	-11.0%	28.2µM*
CCCC(=O)NC1=C(Cl)C(=O)c2ccccc2C1=O	.	-14.8%	44.7µM*	-0.5	.	-2.0%
Cc1cc(C)n(CC(=O)Nc2cccc(C(F)(F)F)c2)n1	6.8	-8.4%	5.1%	0.1	0.9%	-63.2%
COc1ccc(-n2nnc3c(=O)n(CC(=O)NCC4CCCO4)cnc32)cc1 (centres undefined)	168.3	.	35.4%	-0.2	0.4%	7.94µM*
CCOC(=O)N1CCN(S(=O)(=O)c2ccc(OCC(=O)OC)cc2)CC1	0.4	8.1%	-12.6%	-1.2	1.7%	-29.0%
CC1=C(C(=O)OC(C)C)C(c2ccc(O)cc2)NC(=O)N1 (centres undefined)	-16.7	0.2%	5.8%	0.8	-1.2%	-29.3%
Cc1ccnc(NC(=O)C2CCN(S(=O)(=O)c3ccc(Cl)c(C(F)(F)F)c3)CC2)c1	16.5	0.9%	-13.1%	-1.2	-0.8%	2.4%[15.4 µM]
CC(C)c1ccc(CN2CCN(C(=O)CCl)CC2)cc1	-6.2	3.55µM*	2.6%	-2.2	0.4%	-2.0%
O=C(Nc1ccc(S(=O)(=O)NC2=NCCCCC2)cc1)c1ccc(Cl)c([N+](=O)[O-])c1	-18.6	-64.8%	-11.2%	0.0	1.9%	-7.8%
COc1ccc(CN(CC(=O)NCC2CCCO2)C(=O)CCC(=O)Nc2cc(C)ccn2)cc1 (centres undefined)	1.4	5.3%	-11.3%	-0.9	-0.2%	?
O=C(N/N=C/c1ccc([N+](=O)[O-])o1)c1cc2ccccc2o1	3.8	2.51µM*	1.7%	-1.3	0.1%	19.7%
COc1ccc(OC)c(-n2nnnc2SCC(=O)Nc2ccc3c(c2)OCCO3)c1	-7.6	4.7%	15.3%	-5.6	-1.9%	11.2µM*
CC(C)(C)c1ccc(C(=O)NC(=O)COC(=O)CCS(=O)(=O)c2ccccc2)cc1	4.4	1.8%	1.9%	-67.9*	-2.3%	-10.0%
CC(=O)N(C)N1c2ccccc2CCc2ccccc21	-30.5	-3.1%	-9.0%	-0.2	-0.1%	6.1%
COc1ccc(C(=O)/C(C#N)=N/Nc2ccc([N+](=O)[O-])cc2)cc1	-41.1	1µM*	-24.4%	-3.5	0.0%	-59.9%
Cc1ccc2nsnc2c1NC(=S)NC(=O)c1ccco1	-4.9	6.7%	5.8%	0.3	-5.3%	-1.4%[15.4 µM]
Cc1cccc(N2CCN(C(=O)CCS(=O)(=O)c3ccc4c(c3)NC(=O)CO4)CC2)c1C	-12.4	-2.9%	31.6µM*	-2.5	0.6%	-20.7%
CCOC(=O)N1CCN(Cc2nc3cc(NC(=O)c4ccco4)ccc3n2C)CC1	8.8	-6.9%	0.3%	-57.8*	-1.5%	3.5%
Cc1cc(C(C)(C)C)oc1C(=O)N(CC(=O)NC1CCCC1)c1cccc(C(F)(F)F)c1	?	8.2%	-13.3%	-0.8	-3.4%	-23.8%
Cc1ccc2c(c1)CCCN2C(=O)c1cc(C)c(C)s1	-9.8	1.9%	-12.5%	-32.6*	-7.8%	2.6%[15.4 µM]
COc1cc(Br)cc(C2C3=C(CCCC3=O)N(c3ccc(F)cc3)C3=C2C(=O)CCC3)c1O	-3.2	0.8%	31.6µM*	-0.1	2.1%	?
O=C(CCc1nc(-c2ccccc2F)no1)Nc1ccc(Oc2ccccc2)cc1	-72.5*	-13.8%	1.1%	1.7	2.3%	13.8%
SMILES	TSHR antag	uPA surface inh	gsp antag	CCT chaperon mod	MmCpn inh	gsp ag
Cc1cccc(OCCNC(=O)c2ccc(Cl)c(S(=O)(=O)NCc3cccnc3)c2)c1	-1.0	?	6.2%	1.9	0.2%	0.6%
N#C/C(=C(/O)c1ccc(Br)s1)c1nc2ccccc2[nH]1	27.4	3.55µM*	?	-1.8	-23.8%	?
CCOc1ccccc1OCC(=O)OCC(=O)c1c(N)n(CC(C)C)c(=O)n(C)c1=O	-14.2	-10.8%	35.5µM*	1.7	0.0%	-2.2%
N#Cc1c(-c2ccc([N+](=O)[O-])cc2)nc2n(c1=O)CCS2	1.5	14.4%	-5.7%	-1.3	2.6%	14.1µM*
COc1cc(OC)c2c(-c3cccc(-c4cccc(C)c4)c3)cc(=O)oc2c1	14.7	3.16µM*	7.3%	-1.9	-1.2%	.
COc1ccc(-c2ccc3c(c2)S(=O)(=O)c2cccc(C(=O)N4CCN(C5CCCCC5)CC4)c2C3=O)cc1OC	-4.9	3.16µM*	-13.2%	-1.2	-0.2%	.
CC1(C)Cc2ccccc2-c2nnc(SCc3ccccc3)n21	-10.6	3.5%	-19.0%	5.6	-0.6%	-61.5%
O=C(NCCn1cc(SCC(=O)N2CCOCC2)c2ccccc21)c1ccccc1	9.3	-1.0%	-1.9%	-1.2	2.6%	26.8%
CCOC(=O)c1c(N)sc(C(=O)Nc2ccccc2)c1C	-5.1	7.94µM*	-3.7%	-0.4	-0.7%	-32.1%
Cc1ccc(N2CC(C(=O)NC3CC3)CC2=O)cc1Cl (centres undefined)	-7.9	0.3%	-3.5%	1.3	2.6%	9.9%[15.4 µM]
CCN(CC)S(=O)(=O)c1ccc(N/N=C(\C)c2ccc(OC)cc2O)nc1	-3.0	5.62µM*	-10.6%	-1.8	1.8%	2.5%
O=C(Nc1cccc(-n2cnnn2)c1)c1cnccc1Cl	-1.1	0.4%	7.7%	-0.3	1.6%	-8.6%
CCOC(=O)C(C)Sc1ccc2nnc(-c3ccc(F)cc3)n2n1 (centres undefined)	-9.8	.	-9.0%	0.5	-3.2%	20.6%
CC(C)CSC1=NSC2=NC(=O)/C(=C\c3cccs3)C(=N)N12	-5.2	0.6%	-12.5%	-2.4	1.6%	-14.6%[15.4 µM]
COc1cc(OC)c2c(-c3cccc(-c4ccc(OC(F)(F)F)cc4)c3)cc(=O)oc2c1	-4.6	9.9%	-1.4%	0.1	1.9%	.
CCCC(=O)Nc1nnc(CCc2ccccc2)s1	-88.9*	0.8%	-0.9%	1.0	-0.5%	0.3%
C[C@H](CO)N1C[C@H](C)[C@H](CN(C)C(=O)c2ccccn2)Oc2ncc(Br)cc2C1=O	.	.	.	1.8	.	-30.1%
CCOC(=O)COc1cccc2c(=O)n(CC(=O)NCc3ccc(F)cc3)ccc12	1.2	0.0562µM*	10.7%	-0.7	-0.6%	-27.5%
CCOc1cc2c(cc1/C=C(/C#N)c1ccc(C(=O)O)cc1)OCO2	-15.0	2.5%	35.5µM*	0.9	1.3%	-1.1%
CC(C)(C)C1CCc2onc(C(=O)Nc3cccc(O)c3)c2C1 (centres undefined)	-21.2	.	.	.	-4.0%	.
Cc1ccc(Cl)cc1N1C(=O)CC(Sc2ccccc2N)C1=O (centres undefined)	.	.	.	-32.6*	.	?
